The values below come from PubChem BioAssay (NCI).

“And” between values parts separate entries of the source, which are not always exact repeats. Equal entries are not always repeated. Compounds without any hit were thinned out: in the full panel of roughly 83,000, 20% have a hit.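 Testing used 96-well plates and a 48-hour single-concentration exposure. Example: -40 means 40% of the starting cells died.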 Unmarked numbers belong to inactive results. The source made the active and inactive calls. Rule for the calls: active = growth percent below 10; inactive = the rest. Where a SMILES comes first, the peptide text is derived from it. The star is where a group is joined. Trt = c1ccc(C(c2ccccc2)(c2ccccc2)*)cc1; Cbz = O=C(OCc1ccccc1)*

This experiment relates to KM12 colon. Nature of the experiment: NCI-60 one-dose screen, 48 h (100 = growth as untreated, 0 = no growth, -100 = all killed). The following applies: 10 µM unless noted.
Take `COc1cc(/C=C/C(C)=O)ccc1O`: the growth was 90% and 92.7%. To `CC(C)(C)CC(C)(C)c1ccc(OCCSC(=N)N)cc1` belongs 32.8%; to `COc1ccc(N=N/N=c2\sc3cc(OC)ccc3n2C)cc1`, 95%. On to `O=C(Oc1cccc2cccnc12)c1ccccc1`, for which the growth was 101% and 104%. Regarding `S=C(NCCNC(=S)[S][Sn]([c]1ccccc1)([c]1ccccc1)[c]1ccccc1)[S][Sn]([c]1ccccc1)([c]1ccccc1)[c]1ccccc1`, the growth was -99.4% (active). For `C[N+](C)=c1ccc2nc3c(cc(NCCCNc4cc5oc6cc(=[N+](C)C)ccc-6nc5c5ccccc45)c4ccccc43)oc-2c1`, the growth was 17.5%. As for `C[n+]1c(/C=C/c2ccc([N+](=O)[O-])cc2)ccc2ccccc21`, the growth is 80.8%.

Regarding `CCC(CCCN(CC)CCc1ccccc1)OC(=O)c1cc(OC)c(OC)c(OC)c1` (configuration not stated), the growth was 96.6%. To `O=C(/C=C\c1ccccc1)N1c2ccccc2CC1c1c[nH]c2ccccc12` (configuration not stated) belongs 64.4%; to `OC(CNc1ccnc2cc(Cl)ccc12)CNc1ccnc2cc(Cl)ccc12`, 44.5%; to `COC(=O)c1nc(=S)[nH]c(C(=O)OC)c1C(=O)c1ccccn1`, 24.6%. Regarding `Cc1ccc(N=C=C(c2ccccc2)c2ccccc2)cc1`, the growth is 95%.

Regarding `NC(=S)N/N=C/c1ccc(Cl)s1`, the growth is 101%. For the molecule `O=[N+]([O-])c1ccc2c(N=Nc3ccc4ccccc4c3O)c(O)cc(S(=O)(=O)O)c2c1`, the growth is 95.6%. As to `CC(=Nc1ccc(N(C)C)cc1)c1ccccc1`, the growth was 42.6%. `O=[N+]([O-])c1ccc(N=Nc2ccc(O)cc2O)cc1`: the growth was 64.3%. Consider `CCC(CC)COC(=O)c1ccc(O)c(O)c1`, for which the growth is 61.3%. For `CCC(c1cccc(O)c1)C(CC)c1cccc(O)c1` (configuration not stated), the growth is 36.7%.

As for `COC(=O)C(CSC(c1ccccc1)(c1ccccc1)c1ccccc1)NC(=O)C(CC(N)=O)NC(=O)OCc1ccccc1` (stereo not drawn) (Cbz-Asn-Cys(Trt)-OMe; configuration not given here), the growth was 33%.

For `CCC(=O)Sc1ccccc1C(=O)Nc1ccc(Cl)cc1`, the growth was 64.9%.

Consider `Nc1ncnc2c1ncn2C1OC(CO)C(O)C1O` (configuration not stated), for which the growth was 116% and 112% and 114%. As to `Cc1ccc2c(ccc3c[n+]4c5ccccc5ccc4n32)c1`, the growth is -8.63% (active). On to `O=C(Nc1ccc(F)cc1)ON=C1CCCCC1`, for which the growth is 92.9% [100 µM]. With `CC1=CC(O)C2CC1C2(C)C` (configuration not stated), the growth is 101% and 114%. In the case of `O=C(CC1(O)C(=O)Nc2c(Cl)ccc(Cl)c21)c1ccc(Cl)cc1Cl` (configuration not stated), the growth is 102%.

Regarding `O=C1N[C@H]2[C@H](CS[C@H]2CCCCC(=O)N(CCP(c2ccccc2)c2ccccc2)CCP(c2ccccc2)c2ccccc2)N1`, the growth was 59.9%. `C=C(Cl)C(=NC(C)(C)C)Nc1ccccc1C`: the growth is 80.9%. `Cc1ccnc(NC(c2ccccc2)c2ccc3cccnc3c2O)c1` (configuration not stated): the growth was 32.8%. With `Cc1cc2nc(CS)[nH]c2cc1C`, the growth is 88%. Next, `O=C(O)C1C2CC3C(OC(=O)C31)C2Br` (configuration not stated): 108% and 106%; `Cc1ccnc2c1ccc1c(C)ccnc12`: 24.2%; `COc1ccccc1/C=C\C(=O)c1ccccc1`: 29.5%.
